Experimental findings from PubChem BioAssay AID1063 (University of Pittsburgh Molecular Library Screening Center, 2008) are described below.

Structures are written as SMILES. Out of some 200,000 compounds screened, about 18,000 (9%) were called active. The sample as a whole holds a higher share of actives than the screen did. A number with no mark means an inactive call. No stated cut-off is given here; in the data, active means inhibition above about 50%; inactive means the rest. Where a SMILES comes first, the peptide text is derived from it. The star is where a group is joined. OPac = O=C(CO*)c1ccccc1; Bz = O=C(c1ccccc1)*

This assay is described as follows: antileishmanial activity against promastigotes – primary screen (AID 1063).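 Further: promastigotes grown with compound for 44 hours at 28 °C.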 Conditions: Leishmania major promastigotes, resazurin fluorescence viability; at 10 µM; active compounds read high. For orientation: Resazurin is reduced to fluorescent resorufin, in cell work by metabolically active cells.
On to `COc1cc(NC(=O)COc2ccccc2Cl)ccc1NC(=O)C(C)C`, for which the inhibition is 1.32%.

With `O=C(c1ccc(F)cc1)N1CCCC(c2nc(-c3cccs3)no2)C1` (stereo unspecified), the inhibition was 5.3%.

Take `COc1cccc(C(=O)Oc2cc(C)[nH]c(=O)c2[N+](=O)[O-])c1`: the inhibition is 5.78%.

On to `O=C(NC1CCN(Cc2ccccc2)CC1)c1ccccc1F`, for which the inhibition is 62.4% (active).

As to `CCN1CCN(CCNC(=O)c2ccc(/C=C3/Sc4ccccc4N(Cc4cccc(C)c4)C3=O)cc2)CC1`, the inhibition is 101% (active).

For the compound `Cc1noc(NS(=O)(=O)c2ccc(N/C=C/C(=O)c3ccccc3)cc2)c1C`, the inhibition was -14.2%.

Regarding `Oc1ccc(-c2nncn2-c2ccccc2)cc1`, the inhibition was -8.74%.

With `CCOC(=O)C1=C(CN2CCCCCC2)NC(=O)NC1c1cccc([N+](=O)[O-])c1` (stereo unspecified), the inhibition is 10.7%.

For the compound `Cc1ccnc(SCCn2c(N(C)Cc3ccccc3)nc3c2c(=O)n(C)c(=O)n3C)n1`, the inhibition is 34.8%.

With `CC(Sc1cccc[n+]1[O-])C(=O)Nc1cccc(S(=O)(=O)N2CCOCC2)c1` (stereo unspecified), the inhibition is -4.48%.

Consider `CCCC1(C(=O)OC)NC(c2ccco2)C2C(=O)N(C)C(=O)C21` (stereo unspecified), for which the inhibition was 4.05%.

In the case of `CC1(C)CC(=O)c2cnc3nc4ccccc4n3c2C1`, the inhibition was 0.4%.

With `O=C(COC(=O)c1ccco1)NCc1ccc(Cl)cc1`, the inhibition is -4.2%.

Turning to `CCc1ccc(N2CC(O)=C(c3nc4ccccc4c(=O)[nH]3)C2=N)cc1`, the inhibition was -1.01%.

As to `N=C1C(c2nc3ccccc3[nH]2)=C(O)CN1NC(=O)c1c[nH]c2ccccc12`, the inhibition was -3.91%.

Regarding `O=C(CSCc1ccc(Br)cc1)Nc1ccc(S(=O)(=O)N2CCCCCC2)cc1`, the inhibition was 6.78%.

Regarding `CCCCN(C(=O)/C=C/c1ccco1)c1c(N)n(CC(C)C)c(=O)[nH]c1=O`, the inhibition was -4.4%.

Turning to `CCC(=O)Nc1ccc(C(=O)N2CCN(C(=O)c3ccco3)CC2)cc1`, the inhibition is 0.95%.

In the case of `CN1CCN(CC#CCC2(O)c3ccccc3-c3ccccc32)CC1`, the inhibition is -6.57%.

Regarding `CCOc1ccc(N2CC(C(=O)NCCN3C(=O)S/C(=C\c4cccnc4)C3=O)CC2=O)cc1` (stereo unspecified), the inhibition was -4.79%.

Consider `COc1cc(CC(=O)NCc2cccs2)cc(OC)c1OC`, for which the inhibition was -3.33%.

Regarding `CSc1cc(C)[nH]c(=O)n1`, the inhibition was -7.37%.

Turning to `Cc1cccc(NC(=S)NC23CN4CN(CN(C4)C2)C3)c1`, the inhibition was -0.78%.

On to `O=C(Nc1ccccc1)N1CCN(Cc2ccccc2)CC1`, for which the inhibition was -1.08%.

Turning to `Cc1ccc(CSc2nc3[nH]ncc3c(=O)[nH]2)cc1`, the inhibition is -3.25%.

On to `Cc1nc2ccccn2c1C(=O)NN=C1CCN(C)CC1`, for which the inhibition was 35.4%.

With `Cc1[nH]n(-c2ccccc2)c(=O)c1/C=N/NC(=O)c1ccoc1C`, the inhibition was 96.8% (active).

For `COc1ccccc1CCNC(=O)CSc1nnc2ccc(-c3cccnc3)nn12`, the inhibition was 1.51%.

With `C/C=C/C=C/C(=O)OCC(=O)Nc1ccc(Cl)cc1`, the inhibition was 0.85%.

As for `CC(C)Cn1c(N2CCN(C(=O)/C=C/c3ccccc3)CC2)nc2ccccc21`, the inhibition was 5.8%.

As for `CCn1c(CSCc2c(Cl)cccc2Cl)n[nH]c1=S`, the inhibition is 81.2% (active).

Regarding `CCN(CC)C(=O)C(=O)Nc1cccc(Br)c1`, the inhibition is -4.3%.

Regarding `COc1ccc(CN2CN(C(C)C)CSC2=S)cc1`, the inhibition was 96.4% (active).

`Cc1nc2ccccc2c2oc(C(=O)NCC3CCCO3)cc12` (stereo unspecified): the inhibition was 11.4%.

With `Cc1ccc(Sc2ccncc2S(N)(=O)=O)cc1`, the inhibition was 84.9% (active).

Take `CCN1CCC2(CCN(Cc3cn[nH]c3-c3ccc(OC)c(F)c3)C2)C1` (stereo unspecified): the inhibition was 1.79%.

Turning to `CCOC(=O)C(C)n1nc(-c2ccccc2)c2ccccc2c1=O` (stereo unspecified), the inhibition was 12.5%.

As for `O=C(Nc1ccc(F)cc1)N1CCCC(c2nc3c(nnn3Cc3ccccc3Cl)c(=O)[nH]2)C1` (stereo unspecified), the inhibition is -7.44%.

With `Cc1ccc(N(CC(O)CN2CCCC2)S(=O)(=O)c2ccccc2)cc1` (stereo unspecified), the inhibition is 60.2% (active).

In the case of `Cc1ccn2cc(C(=O)NC3CCN(Cc4ccccc4)CC3)nc2c1`, the inhibition was 4.6%.

Turning to `c1ccc(-c2nc(NCc3ccco3)c3ccccc3n2)cc1`, the inhibition was 66.3% (active).

Turning to `CC12CN(NC(=O)c3ccc(Cl)cc3)C3(C#N)CC1CCC23C` (stereo unspecified), the inhibition is 7.74%.

Take `COc1cc([N+](=O)[O-])ccc1NC(=S)N1CCN(c2ccccn2)CC1`: the inhibition is -4.39%.

As to `CC(=O)Nc1ccc(S(=O)(=O)NC2(C(F)(F)F)C(=O)NC(C)=C2C#N)cc1` (stereo unspecified), the inhibition is -4.23%.

With `CCCC(=O)NC(C)C(c1cccs1)N1CCN(c2ccccc2)CC1` (stereo unspecified), the inhibition is 21.8%.

For the compound `c1ccc(C2=Nc3cccc4cccc(c34)N2)cc1`, the inhibition is 19.1%.

In the case of `O=C(CSc1nnc(-c2ccncc2)n1-c1ccc(Cl)cc1)Nc1ccc(C(=O)O)cc1`, the inhibition was -7.6%.

Turning to `COC(=O)c1sc2ncccc2c1OCc1ccc(Cl)cc1Cl`, the inhibition is -2.34%.

Take `Cc1csc(NC(=S)Nc2cccc(Cl)c2)n1`: the inhibition is 9.23%.

For `CN(NC(=O)C1CC(=O)N(c2ccccc2)C1)C1=NS(=O)(=O)c2ccccc21` (stereo unspecified), the inhibition was -0.26%.

Turning to `CCCCn1nc(C(=O)Nc2ccc(S(=O)(=O)Nc3ncccn3)cc2)c2ccccc2c1=O`, the inhibition is -10.7%.

With `CN(C)CC(O)COc1ccc(C(C)(C)c2ccc(OCC(O)CN(C)C)cc2)cc1` (stereo unspecified), the inhibition was 100% (active).

As for `CC(C)Cc1nn2c(=O)cc(O)nc2s1`, the inhibition was 54.9% (active).

For the compound `O=C(CNC(=O)c1ccccc1)NCC(=O)OCC(=O)c1ccccc1` (Bz-Gly-Gly-OPac), the inhibition is -9.69%.

Regarding `C=CCn1c(SCc2cc(C(=O)OC)c(C)o2)nnc1-c1ccncc1`, the inhibition is -5.9%.

For `COC(=O)c1cccc([N+](=O)[O-])c1CS(=O)(=O)c1ccc(C)cc1`, the inhibition was -1.5%.

As to `Cc1ccc(OCCCCN2CCCCC2)c(Br)c1`, the inhibition is 97.8% (active).

Consider `CCN(CC)S(=O)(=O)c1ccc(N2CCOCC2)c(NC(=O)C2COc3ccccc3O2)c1` (stereo unspecified), for which the inhibition is 26.2%.

As to `COc1ccc(C(=O)/C=C/c2ccc(OC3CSC3)cc2)cc1`, the inhibition is 75.7% (active).

Turning to `CCn1nccc1C(=O)Nc1ccc(S(=O)(=O)NC23CC4CC(CC(C4)C2)C3)cc1`, the inhibition was 47.6%.

In the case of `COCCn1c(N)c(N(Cc2ccccc2)C(=O)C2CCCCC2)c(=O)[nH]c1=O`, the inhibition is -6%.

Turning to `COc1ccc(-c2csc(N3CCN(Cc4ccc5c(c4)OCO5)CC3)n2)cc1`, the inhibition is 76.3% (active).

Regarding `CC(=O)N1CCN(c2ccc(NCc3ccc(C(C)C)cc3)cc2)CC1`, the inhibition is 81.4% (active).

Turning to `COc1cccc(C(=O)Nc2ccc(N3CCCC3)cc2)c1`, the inhibition was 9.5%.

As for `C/C(=N/O)c1ccc(N2C(=O)C3C4C=CC(C3C2=O)C2C3C(=O)N(c5ccc(/C(C)=N/O)cc5)C(=O)C3C42)cc1` (stereo unspecified), the inhibition was -0.53%.

For `Cc1cc(C)n2nc(SCC(N)=O)nc2n1`, the inhibition was 4.1%.

Broadly, the inhibition is the change of the read-out against control, counted positive when it falls.
